Growth data for eight compounds are collected here from PubChem BioAssay (NCI).

The panel holds about 83,000 compounds, 20% with a hit somewhere; the sample as a whole holds those more often.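 48-hour exposure, single concentration, 96-well plates; percent growth endpoint where 0 means no net growth. Active: below 10.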 Unmarked numbers belong to inactive results. The source made the active and inactive calls.

Test systems include NCI-H23 lung; NCI-H226 lung; NCI-H322M lung; HOP-62 NSCLC; NCI-H460 lung; HOP-92 NSCLC; NCI-H522 lung; A549/ATCC NSCLC; 786-0 renal; COLO 205 colon; DU-145 prostate; K-562 leukemia; MALME-3M melanoma; MDA-MB-231 breast; RXF 393 renal; SF-268 CNS; SF-295 CNS; SF-539 CNS; UACC-257 melanoma; M14 melanoma.
What all share (test): NCI-60 one-dose screen, 48 h (100 = growth as untreated, 0 = no growth, -100 = all killed)
What all share (settings): 10 µM unless noted

Turning to `Cc1[nH]c(C(=O)Nc2ccc(S(=O)(=O)N3CCCCC3)cc2OCCOCCOCCOCCOCCOCCOCCOCCOCCOc2cc(S(=O)(=O)N3CCCCC3)ccc2NC(=O)c2[nH]c(C)c3c2CCCCC3=O)c2c1C(=O)CCCC2`, the growth with NCI-H23 lung is 20.8%; with NCI-H226 lung it was -2.37% (active); in the experiment with NCI-H322M lung, 34.1%; with HOP-62 NSCLC, 12.5%; in the experiment with NCI-H460 lung, 35.6%; in the experiment with HOP-92 NSCLC, 16.9%. Further, the growth is 0.322% (active) in the experiment with NCI-H522 lung; 24.1% with A549/ATCC NSCLC; 40.2% in the experiment on 786-0 renal; -30.3% (active) with COLO 205 colon; 47.3% in the experiment on DU-145 prostate; 19.2% in the experiment with K-562 leukemia. The growth is 3.69% (active) with MALME-3M melanoma; 11.6% with MDA-MB-231 breast; 47% with RXF 393 renal; 44.3% with SF-268 CNS; 30.8% in the experiment on SF-295 CNS; 14.1% in the experiment with SF-539 CNS. For the same compound, the growth in the experiment on UACC-257 melanoma is -27% (active); in the experiment on M14 melanoma, 14%.
Regarding `NC(=O)c1c(NC(=O)c2ccc(C(F)(F)F)cc2)sc2c1CCC(=O)C2`, the growth in the experiment on NCI-H23 lung was -6.8% (active); in the experiment with NCI-H226 lung, -24% (active); in the experiment with NCI-H322M lung it was 92.1%; in the experiment with HOP-62 NSCLC, 13.5%; in the experiment with NCI-H460 lung it was 19.1%; in the experiment on HOP-92 NSCLC, -25.3% (active). For the same compound, the growth with NCI-H522 lung was -25.9% (active); in the experiment on A549/ATCC NSCLC, 12.1%; in the experiment with 786-0 renal it was 24.5%; in the experiment on COLO 205 colon, -64.7% (active); in the experiment with DU-145 prostate it was 59%; with K-562 leukemia, 7.94% (active). Besides, the growth with MALME-3M melanoma was -22.4% (active); with MDA-MB-231 breast, -14.5% (active); in the experiment on RXF 393 renal, -5.39% (active); with SF-268 CNS, 13.2%; in the experiment with SF-295 CNS it was 4.24% (active); in the experiment on SF-539 CNS it was -74.3% (active). Moreover, the growth in the experiment on UACC-257 melanoma is -18% (active); in the experiment on M14 melanoma, -22% (active).
With `NS(=O)(=O)c1ccc(Nc2nc(N/N=C/C=C/c3ccccc3)nc(Nc3ccccc3)n2)cc1`, the growth with NCI-H23 lung was 40.1%; in the experiment with NCI-H226 lung, 58.6%; in the experiment on NCI-H322M lung, 56.8%; in the experiment on HOP-62 NSCLC, 56.2%; with NCI-H460 lung, 6.23% (active); in the experiment with HOP-92 NSCLC, 83.9%. Also, the growth is 66.4% in the experiment on NCI-H522 lung; 69.3% in the experiment with A549/ATCC NSCLC; 37.6% with 786-0 renal; 55.3% in the experiment on COLO 205 colon; 42.5% in the experiment on DU-145 prostate; 27.1% with K-562 leukemia. The growth was 50.7% with MALME-3M melanoma; 47.9% with MDA-MB-231 breast; -8.45% (active) with RXF 393 renal; 46% in the experiment on SF-268 CNS; 44.5% in the experiment with SF-295 CNS; 39.4% with SF-539 CNS. In addition, the growth in the experiment with UACC-257 melanoma was 79.2%; in the experiment on M14 melanoma it was 40.3%.
Turning to `NC(=S)n1c(=O)n(-c2cccc(C(F)(F)F)c2)c(=O)c2cc(-c3ccc(F)cc3F)ccc21`, the growth in the experiment on NCI-H23 lung is -5.28% (active); in the experiment with NCI-H226 lung it was 9.53% (active); in the experiment with NCI-H322M lung it was 6.11% (active); in the experiment on HOP-62 NSCLC, 1.42% (active); with NCI-H460 lung, 6.23% (active); in the experiment on HOP-92 NSCLC, -29.9% (active). For the same compound, the growth in the experiment with NCI-H522 lung was -4.04% (active); in the experiment on A549/ATCC NSCLC, 7.29% (active); in the experiment on 786-0 renal it was 11.4%; with COLO 205 colon, 37.5%; in the experiment on DU-145 prostate, 24.5%; in the experiment with K-562 leukemia it was 8.79% (active). The growth with MALME-3M melanoma was -17.5% (active); in the experiment with MDA-MB-231 breast it was -11.3% (active); in the experiment on RXF 393 renal, 0.891% (active); in the experiment on SF-268 CNS, 13.3%; in the experiment on SF-295 CNS, -12% (active); with SF-539 CNS, 17.2%. Also, the results for the growth with UACC-257 melanoma and in the experiment with M14 melanoma were -7.03% (active) and 14.5%, respectively.
For the compound `CCNC(=O)Oc1ccc(/C(=C(/C)c2ccc(Cl)cc2)c2ccc(OCCN3CCCCCC3)cc2)cc1`, the growth in the experiment with NCI-H23 lung was 22.1%; with NCI-H226 lung, 80.9%; with NCI-H322M lung, 75.9%; with HOP-62 NSCLC, -19.9% (active); in the experiment on NCI-H460 lung, -62.3% (active); in the experiment with HOP-92 NSCLC it was 60%. Moreover, the growth was 82.4% in the experiment on NCI-H522 lung; 43.9% with A549/ATCC NSCLC; 22.5% with 786-0 renal; -74.5% (active) in the experiment with COLO 205 colon; 58.5% with DU-145 prostate; 5.06% (active) in the experiment with K-562 leukemia. Besides, the growth in the experiment with MALME-3M melanoma was -58.4% (active); in the experiment with MDA-MB-231 breast it was 21.3%; with RXF 393 renal, -10.3% (active); with SF-268 CNS, 53.9%; in the experiment with SF-295 CNS it was -40.1% (active); in the experiment with SF-539 CNS, -44% (active). In addition, the figures for the growth in the experiment on UACC-257 melanoma and in the experiment with M14 melanoma were -19.9% (active) and -76.5% (active), respectively.
For the compound `CCn1c2ccc(/C=N/N(C)S(=O)(=O)CCN(C)C)cc2c2cc(/C=N/N(C)S(=O)(=O)CCN(C)C)ccc21`, the growth in the experiment on NCI-H23 lung is 43.4%; with NCI-H226 lung it was 40.8%; in the experiment with NCI-H322M lung it was 80.8%; in the experiment with HOP-62 NSCLC, 101%; in the experiment with NCI-H460 lung, 73.5%; in the experiment on HOP-92 NSCLC, 42.4%. Further, the growth with NCI-H522 lung is 36%; in the experiment with A549/ATCC NSCLC, 84.5%; with 786-0 renal, 50.3%; with COLO 205 colon it was 92.8%; with DU-145 prostate, 77.3%; with K-562 leukemia, 8.55% (active). For the same compound, the growth is 62.7% in the experiment with MALME-3M melanoma; 55% in the experiment on MDA-MB-231 breast; 46.9% with RXF 393 renal; 76.7% in the experiment with SF-268 CNS; 80% with SF-295 CNS; 4.32% (active) with SF-539 CNS. Besides, the growth in the experiment with UACC-257 melanoma was 92.8%; in the experiment on M14 melanoma, 66%.
As to `CC(Nc1c(C#N)cnc2ccc(-c3cncc(O)c3)cc12)c1ccccc1` (stereo not given), the growth in the experiment with NCI-H23 lung is 1.12% (active); in the experiment with NCI-H226 lung, 2.59% (active); in the experiment with NCI-H322M lung, -36.8% (active); in the experiment on HOP-62 NSCLC, 5.27% (active); with NCI-H460 lung, 0.377% (active); in the experiment on HOP-92 NSCLC, -3.64% (active). In addition, the growth in the experiment on NCI-H522 lung is -43.4% (active); with A549/ATCC NSCLC, 15.9%; in the experiment with 786-0 renal, -1.52% (active); in the experiment with COLO 205 colon, 57.6%; with DU-145 prostate it was 3.93% (active); in the experiment with K-562 leukemia it was 15.3%. In addition, the growth is -34.1% (active) in the experiment with MALME-3M melanoma; 14.4% in the experiment with MDA-MB-231 breast; -24.6% (active) in the experiment with RXF 393 renal; 2.54% (active) with SF-268 CNS; -13% (active) with SF-295 CNS; 0.714% (active) in the experiment with SF-539 CNS. Further, the growth in the experiment with UACC-257 melanoma was 18.2%; in the experiment on M14 melanoma, 4.07% (active).
Take `N#C/C(=C\c1ccc(-c2ccc(Cl)c(Cl)c2)o1)C(=O)Nc1ncc(Cc2ccc(Cl)cc2)s1`: the growth in the experiment with NCI-H23 lung was 38.2%; in the experiment with NCI-H226 lung it was 73.6%; with NCI-H322M lung, 33%; in the experiment on HOP-62 NSCLC, 72.1%; with NCI-H460 lung it was -42.4% (active); with HOP-92 NSCLC it was 81.5%. Also, the growth was 47.1% in the experiment on NCI-H522 lung; 11.6% in the experiment on A549/ATCC NSCLC; 11.4% in the experiment on 786-0 renal; 55.8% in the experiment with COLO 205 colon; 29.7% in the experiment with DU-145 prostate; 52.5% with K-562 leukemia. The growth was 17.2% with MALME-3M melanoma; 50% in the experiment with MDA-MB-231 breast; 66% in the experiment with RXF 393 renal; 34.7% in the experiment with SF-268 CNS; 20.4% in the experiment on SF-295 CNS; 46.7% in the experiment on SF-539 CNS. For the same compound, the growth with UACC-257 melanoma was 78.2%; in the experiment on M14 melanoma, 21.6%.
